Source: PubChem BioAssay AID1851 (National Center for Advancing Translational Sciences (NCATS), 2009)
Among all 16,000 compounds or so, about 5,800 (36%) were called active. Inconclusive results (about 23%) are left out. This is one part of the list. A number with no mark means an inactive call. Calls follow the shape of the dose curve; as a rule, active = well fitted curve in the direction sought with a large enough effect; inconclusive = small, poorly fitted or top-dose-only effect, or effect the other way; inactive = no such curve, though single readings can be large or run the other way.

Each compound was assayed against Cytochrome P450 2C19 (Homo sapiens) (UniProt P33261) (assay: Cytochrome panel assay with activity outcomes). Settings: recombinant CYP, pro-luciferin dealkylation, luminescence, p450-cyp2c19; series mostly up to 57.1 µM.
Sequence of Cytochrome P450 2C19 (Homo sapiens) (P33261 whole entry, looked up): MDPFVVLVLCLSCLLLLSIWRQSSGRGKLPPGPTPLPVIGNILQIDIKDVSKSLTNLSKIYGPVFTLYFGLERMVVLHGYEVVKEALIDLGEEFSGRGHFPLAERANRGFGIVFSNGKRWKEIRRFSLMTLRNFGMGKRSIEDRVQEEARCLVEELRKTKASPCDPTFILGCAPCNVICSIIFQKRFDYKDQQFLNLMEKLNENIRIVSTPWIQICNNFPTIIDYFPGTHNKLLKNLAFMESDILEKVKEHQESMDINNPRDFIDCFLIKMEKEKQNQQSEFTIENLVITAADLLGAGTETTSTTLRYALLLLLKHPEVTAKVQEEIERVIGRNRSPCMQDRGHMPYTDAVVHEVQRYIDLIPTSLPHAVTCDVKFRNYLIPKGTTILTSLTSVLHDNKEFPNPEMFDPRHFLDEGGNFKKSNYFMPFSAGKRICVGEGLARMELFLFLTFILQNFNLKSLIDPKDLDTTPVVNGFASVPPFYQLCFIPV
% is scaled to controls: 0 for no effect and ±100 for the full control effect.

SMILES | AC50 | activity, negative = inhibition
NC(=O)/C(=N\OC(=O)c1ccco1)c1nc(-c2ccc(Br)cc2)cs1 | 20 µM (active) | 
Cc1cccc(Cn2ncc(Cl)c(Cl)c2=O)c1 | 8.91 µM (active) | 
O=C(NC(=S)Nc1cccc(Cl)c1N1CCCC1)c1ccc(-c2cccc([N+](=O)[O-])c2)o1 | inactive | 
COc1ccc(C(=S)Nc2ccccc2)cc1 | 3.98 µM (active) | 
COC(=O)N1CCC2(CC1)CCN(c1ccncc1)CC2 | inactive | 
Cc1cc2c(nc1C)CCCN2C[C@@H](O)CN1CCN(C)CC1 |  | 4.3% [at 11.4 µM]
Cc1cccc(-c2nnc(SCc3ccccc3)o2)c1 | 11.2 µM (active) | 
CCc1ccc(N2C(=O)c3ccc4c5c(ccc(c35)C2=O)CC4)cc1 | 3.16 µM (active) | 
Cc1nc2c(C(=O)NCc3ccc4c(c3)OCO4)c[nH]n2c(=O)c1Cc1ccccc1F | 14.1 µM (active) | 
O=C(CCc1nc2ccccc2c(=O)[nH]1)OCC(=O)N1CCN(S(=O)(=O)c2ccccc2)CC1 | inactive | 
CC(O)(P(=O)(O)O)P(=O)(O)O | inactive | 
O=C(NC(=S)Nc1ccc(C(=O)N2CCOCC2)cc1)c1ccc([N+](=O)[O-])cc1 | inactive | 
CN1CCN(c2cc(-c3ccccc3C(F)(F)F)ncn2)CC1 | 10 µM (active) | 
Fc1ccc(-c2csc(N3CCC(c4ccccc4)C3)n2)cc1 (configuration not stated) | 11.2 µM (active) | 
FC(F)(F)c1ccccc1-c1nc(NCc2cccs2)c2ccccc2n1 | 7.94 µM (active) | 
O=c1c(-c2ccc(F)cc2)nc2cncnc2n1C1CC1 | inactive | 
O=C(O)c1cc(=O)c2c(OCC(O)COc3cccc4oc(C(=O)O)cc(=O)c34)cccc2o1 | inactive | 
O=C(N/N=C/c1cccc(Oc2ccccc2)c1)c1cccc(Br)c1 | 2.24 µM (active) | 
CN(C)c1ncc2ncc(=O)n(Cc3ccc(F)cc3)c2n1 | 3.16 µM (active) | 
O=C1CC(c2cccs2)c2cc3c(cc2N1)OCO3 (configuration not stated) | 1.12 µM (active) | 
COc1ccc(CCN(C)Cc2ccc(OCc3ccccc3)c(OC)c2)cc1OC | inactive | 
Cc1noc(C)c1-c1nccc(N(C)Cc2ccco2)n1 | 1 µM (active) | 
O=C(Nc1ccccc1)N1CC2(CCN(C(=O)c3cnccn3)CC2)C1 | inactive | 

SMILES | AC50 | activity, negative = inhibition
O=C(NC1CCCC1)c1cnn2c(C(F)(F)F)cc(-c3ccco3)nc12 | 11.2 µM (active) | 
N#Cc1cc2nc(O)c(O)nc2cc1[N+](=O)[O-] | inactive | 
Cn1c(=O)c(-c2cccs2)nc2cnc(Oc3ccccc3)nc21 | inactive | 
COC(=O)CSc1ncc(OC)c(OC)n1 | inactive | 
CCN(CC)S(=O)(=O)c1cc(C(=O)OC)ccc1Cl | 11.2 µM (active) | 
O=C(c1ccco1)N1CCC[C@@]2(CCN(Cc3ccccc3)C2)C1 | inactive | 
COc1ccc(-c2nc3cnc(OC)nc3n(CCc3ccccc3)c2=O)cc1 | inactive | 
Cn1cc(-c2nc3cnc(N4CCNCC4)nc3n(C)c2=O)c2ccccc21 | 10 µM (active) | 
CNC(=O)[C@H]1O[C@H](n2cnc3c(NCc4cccc(I)c4)ncnc32)[C@@H](O)[C@@H]1O | inactive | 
Cc1cnc(CNc2ncncc2-c2ccccc2C#N)cn1 | inactive | 
COc1ccc2[nH]cc(CCNc3ncnc4ccc(-c5ccc(C(=O)N(C)C)cc5)cc34)c2c1 | 7.94 µM (active) | 
Cn1cccc1C(=O)N1CCC2(CCN(C(=O)Nc3ccccc3)CC2)CC1 | inactive | 
Cc1cccc(N(CC(=O)NCCSCc2ccco2)S(=O)(=O)c2ccccc2)c1 | 2.51 µM (active) | 
CC(=O)c1[nH]c(C)c(C(C)=O)c1C | inactive | 
Nc1nc(N)c(CCCCc2ccccc2)c(N)n1 |  | -22.9% [at 11.4 µM]
CN(Cc1ccco1)c1cc(-c2ccccc2C(F)(F)F)ncn1 | 10 µM (active) | 
COc1ccc(Nc2cc(C(=O)NCCCN3CCN(C)CC3)c3ccccc3n2)cc1 | inactive | 
COc1ccc2[nH]cc(CCNc3cc(-c4cccnc4)ncn3)c2c1 | 25.1 µM (active) | 
Cc1ccc(S(=O)(=O)Nc2nc3ccccc3nc2N2CCc3ccccc3C2)cc1 | 5.01 µM (active) | 
O=C(NCc1ccccc1)C(c1ccc(F)cc1)N(Cc1ccco1)C(=O)c1ccccn1 (configuration not stated) | 4.47 µM (active) | 
Cn1cc(-c2nc3cncnc3n(Cc3ccc(F)cc3)c2=O)c2ccccc21 | inactive | 
CC[C@@H]1OC(=O)[C@H](C)[C@H](O[C@@H]2C[C@](C)(OC)[C@H](O)[C@H](C)O2)[C@H](C)[C@H](O[C@@H]2O[C@@H](C)C[C@@H](N(C)C)[C@@H]2O)[C@](C)(O)C[C@H](C)C(=O)[C@H](C)[C@H](O)[C@]1(C)O | inactive | 
O=C(O)/C=C1\NC(=O)c2ccccc21 | inactive | 

SMILES | AC50 | activity, negative = inhibition
O=C(O)CNC(=O)c1ccccc1O |  | 26.9% [at 11.4 µM]
Oc1ccc(CNCc2ccccc2)c2cccnc12 |  | -5.63% [at 11.4 µM]
Nc1ccc(N=Nc2c(S(=O)(=O)O)cc3ccccc3c2S(=O)(=O)O)cc1 |  | 1.46% [at 11.4 µM]
COc1cccc([C@@H]2Oc3ccc(Br)cc3C(=O)[C@H]2O)c1 | 3.16 µM (active) | 
COc1ccc(Cc2ccccc2C(=O)O)c2ccccc12 |  | 12.2% [at 11.4 µM]
CCCC(=O)Nc1cc(-c2cn3cccnc3n2)ccc1OC | inactive | 
Cc1ccccc1NC(=O)CSc1nc(N2CCCCC2)nc(N2CCCCC2)n1 | 0.355 µM (active) | 
O=C(CCCC(=O)OCC(=O)c1ccc(Cl)cc1Cl)Nc1cc(C(F)(F)F)ccc1Cl | 8.91 µM (active) | 
CCOCCCNC(=O)CCS(=O)(=O)Cc1ccc(C)cc1 | inactive | 
CCNc1ncc2nc(-c3cccc(C#N)c3)c(=O)n(C)c2n1 | inactive | 
Cc1[nH]c2c(C)ccc(C)c2c1CC(=O)O | 0.316 µM (active) | 
COc1ccc(NC(=O)Cn2cccc2)c(OC)c1 | 2.24 µM (active) | 
COc1cc(/C=N/NC(=O)c2ccncc2)ccc1OC(=O)c1ccc([N+](=O)[O-])cc1 | 14.1 µM (active) | 
O=C(CCCCC(=O)Nc1c(I)cc(I)c(C(=O)O)c1I)Nc1c(I)cc(I)c(C(=O)O)c1I | inactive | 
CN1CCN(c2nc(-c3ccccc3)cc(C(F)(F)F)n2)CC1 | 8.91 µM (active) | 
Cc1occc1C(=O)NNC(=O)Cc1ccccc1 | 10 µM (active) | 
C1CNCCOCCNCCN1 | inactive | 
CCOC(=O)N1CCN(c2c(-c3ccccc3)c3cc(Cl)ccc3[nH]c2=O)CC1 | 3.16 µM (active) | 
CN1CC[C@@]2(CCCN(C(=O)c3cccn3C)C2)C1 | inactive | 
CS(=O)(=O)N1CCN(c2c(Cl)cccc2[N+](=O)[O-])CC1 | 14.1 µM (active) | 
COc1ccc(CCN2C(=O)C(Oc3ccccc3C)C2c2ccc3c(c2)OCO3)cc1OC (configuration not stated) | 0.501 µM (active) | 
